VDR inhibitor – Inhibitors of the vitamin D receptor (VDR): qHTS; Vitamin D3 receptor (Homo sapiens), P11473; VDR-SRC2-3 peptide fluorescence polarization, 2 h; Potency, µM, inactives show max response, negative = inhibition, most hits filed as inhibitors; 400,000 tested, 0.93% active; also: potency is read from the fitted curve at half-maximal effect; % is scaled to controls: 0 for no effect and ±100 for the full control effect
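Two reagent solutions held at 4 deg C in the dark were dispensed, compounds pinned at 23 nl, and the mixture incubated 2 h at room temperature. Read-out: fluorescence polarization of VDR–SRC2-3 peptide binding.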
Vif-A3F inh – qHTS for Inhibitors of Vif-A3F Interactions: qHTS | 390,000 tested, 0.2% active | Potency, µM (doses to about 46.1 µM), for the others: at the highest dose activity, negative = active | AID 602313, 2012 | HeLa A3F-eYFP + Vif (tagged APOBEC3F with the HIV-1 protein that degrades it), YFP fluorescence increase; also: potency is read from the fitted curve at half-maximal effect; % of control where 0% means no effect; nearly all actives have a fitted effect of over 65% in size
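Fluorescence increase (Ex 488/Em 500-530) after overnight compound treatment at 37 deg C flags inhibition of Vif-driven A3F-eYFP loss in stable HeLa A3F-eYFP/Vif cells seeded overnight beforehand.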
Vif-APOBEC3G blk – qHTS for Inhibitors of Vif-A3G Interactions: qHTS; 410,000 tested, 0.076% active; HeLa A3G-eYFP + Vif (tagged APOBEC3G with the HIV-1 protein that degrades it), YFP fluorescence, overnight; AID 602310, 2012; DNA dC->dU-editing enzyme APOBEC-3G (Homo sapiens), Q9HC16; Potency, µM (titrated, usually from 46.1 µM), for inactives: top-dose activity, negative = active, actives largely listed as inhibitors; also: potency is read from the fitted curve at half-maximal effect; % is scaled to controls: 0 for no effect and ±100 for the full control effect; nearly all actives have a fitted effect of over 60% in size
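HeLa cells stably expressing Vif and C-terminally eYFP-tagged A3G, seeded overnight at 37 deg C, then exposed to compound by pintool overnight at 37 deg C. Rise in yellow fluorescence (Ex 488/Em 500-530, Acumen) marks blocked Vif-driven A3G degradation.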
TSHR antag – Antagonists of the Thyroid Stimulating Hormone Receptor: HTS campaign; 330,000 tested, 0.2% active; Thyrotropin receptor (Homo sapiens), P16473; activity change, negative = inhibition, % at 11.5 µM; AID 504810, 2011; TSHR-expressing cells, TSH-stimulated cAMP HTRF, 2 h; active compounds read low;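 active = activity change below a set negative limit, meaning inhibition stronger than a set level, cut at about -70% in these data; inconclusive = activity change between two set negative limits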; also: % is scaled to controls: 0 for no effect and ±100 for the full control effect
Target sequence (P16473 whole entry, looked up): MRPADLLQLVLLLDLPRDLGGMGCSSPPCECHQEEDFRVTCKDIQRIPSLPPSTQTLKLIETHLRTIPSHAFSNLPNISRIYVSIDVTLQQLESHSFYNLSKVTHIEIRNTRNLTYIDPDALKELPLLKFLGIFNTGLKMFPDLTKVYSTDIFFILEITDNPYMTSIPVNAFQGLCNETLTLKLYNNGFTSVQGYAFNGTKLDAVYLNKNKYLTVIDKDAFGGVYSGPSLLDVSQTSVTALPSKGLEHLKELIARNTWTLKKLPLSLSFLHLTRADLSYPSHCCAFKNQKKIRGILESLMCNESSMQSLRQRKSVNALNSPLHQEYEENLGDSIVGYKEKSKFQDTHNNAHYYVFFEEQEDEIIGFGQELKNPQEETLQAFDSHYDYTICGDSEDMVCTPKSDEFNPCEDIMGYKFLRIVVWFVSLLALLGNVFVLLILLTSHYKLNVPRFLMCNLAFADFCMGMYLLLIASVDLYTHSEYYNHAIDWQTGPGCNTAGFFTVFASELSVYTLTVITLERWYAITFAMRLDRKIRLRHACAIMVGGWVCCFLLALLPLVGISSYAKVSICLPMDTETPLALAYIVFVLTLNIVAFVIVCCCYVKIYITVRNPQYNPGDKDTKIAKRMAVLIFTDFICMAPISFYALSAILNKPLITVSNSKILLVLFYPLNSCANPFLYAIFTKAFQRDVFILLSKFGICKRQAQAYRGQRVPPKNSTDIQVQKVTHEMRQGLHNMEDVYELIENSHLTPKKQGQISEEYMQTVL
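TSHR-expressing cells, 200/well, pre-treated with compound, then stimulated with EC80 TSH (4nM final) for 2 hours at 37 deg C. cAMP measured by competitive HTRF: anti-cAMP cryptate antibody in lysis buffer plus cAMP-d2, read after 30 minutes at room temperature.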
PLK1 PBD block – qHTS for Inhibitors of PLK1-PDB (polo-like kinase 1 - polo-box domain): Primary Screen; AID 720504, 2013; Serine/threonine-protein kinase PLK1 (Homo sapiens), P53350; Potency, µM, for the others: max response, negative = inhibition, actives largely listed as inhibitors; Plk1 PBD binding of FITC phosphopeptide, fluorescence polarization; 360,000 tested, 2.8% active; also: potency is read from the fitted curve at half-maximal effect; series mostly up to about 57 µM; % is scaled to controls: 0 for no effect and ±100 for the full control effect; nearly all actives have a fitted effect of over 65% in size
Numbers without * were called inactive; ? = inconclusive; / = not tested or not shown; ! = repeats disagree. An excerpt weighted towards active compounds, which were near 3.1% of everything screened. Unless noted, calls follow the shape of the dose curve; as a rule, active = well fitted curve in the direction sought with a large enough effect; inconclusive = small, poorly fitted or top-dose-only effect, or another doubt; inactive = no such curve, though single readings can be large; an effect the other way counts as inactive or inconclusive.

SMILES | VDR inhibitor | Vif-A3F inh | Vif-APOBEC3G blk | TSHR antag | PLK1 PBD block
O=C(Cc1ccccc1)NCc1ccc2c(c1)OCO2 | -3.1% | -10.4% | 1.2% | 1.1 | -9.3%
CNc1nc(-c2ccccc2C)nc2ccccc12 | 44.7µM* | / | / | / | /
CCn1nc(C(=O)OCC(=O)c2ccc3c(c2)OCCO3)c2ccccc2c1=O | ? | -5.6% | 0.9% | 3.7 | 21.2µM*
CCN1CCN(c2cc(C)c3cc(NC(=O)c4cc(Br)ccc4Cl)ccc3n2)CC1 | 4.2% | -13.2% | -11.9% | / | /
CCOc1ccc(N2C(=O)CC(Sc3nccc(C)n3)C2=O)cc1 (stereo not given) | -3.2% | -6.3% | -10.6% | 1.5 | 26.7µM*
O=S(=O)(NCCCCCNS(=O)(=O)c1ccccc1)c1ccccc1 | -22.2% | 5.2% | 2.0% | -5.2 | 29.9µM*
CC(NS(=O)(=O)c1ccc2c(c1)c(=O)n(C)c(=O)n2C)C(=O)NC1CCCCC1 (stereo not given) | -28.9% | 2.3% | -0.3% | 1.7 | 26.7µM*
COc1ccccc1C1C2C(=O)N(c3ccccc3)C(=O)C2ON1c1ccccc1 (stereo not given) | 8.1% | 0.7% | -1.0% | -7.1 | -8.5%
COCC(C)NC(=O)C1c2ccccc2Oc2ccccc21 (stereo not given) | -2.0% | 5.3% | 3.8% | -120.1* | -3.1%
CC(=O)NCCNc1nc(-c2ccccc2C(F)(F)F)nc2ccccc12 | -4.2% | / | / | / | /
Cc1cc[n+](-c2nc3ccccc3nc2C(=C=[N-])C#N)cc1 | -0.1% | 4.4% | 1.7% | -2.9 | -9.1%
COc1ccccc1CCC(=O)O | / | / | 2.6% | / | /
COc1cc(C=c2c3ccccc3n3c2cc(-c2ccccc2)[n+]3C)cc(OC)c1OC | -17.9% | ? | -8.8% | / | 4.74µM*
CCOc1ccc(NC(=O)c2cn(-c3ccc(OCC)cc3)c(=O)c3cc(OC)c(OC)cc23)cc1 | 17.3% | 1.5% | 1.0% | -0.6 | -7.6%
CCCc1c(OCCCCc2nn[nH]n2)ccc(C(C)=O)c1O | 44.7µM* | 0.7% | -5.2% | -18.2 | -20.5%
Nc1[nH]c2cc([N+](=O)[O-])ccc2c1-c1ccccn1 | -12.0% | 10µM* | ? | -5.4 | 12.6%
Cc1ccc(NC(=O)c2ccc3snnc3c2)cc1 | -6.9% | 0.9% | -5.4% | 13.2 | -18.7%
COC(=O)c1nnc(SC)nc1C(=O)OC | -5.6% | / | / | / | /
CC1=CC23C(=O)C(C=C(CO)[C@@H](O)[C@]2(O)[C@H]1O)[C@H]1[C@@H](C[C@H]3C)C1(C)C (stereo not given in full) | 4.6% | / | / | / | /
Cc1ccoc1C(=O)NCCNC(=O)c1occc1C | 15.3% | 0.5% | 2.1% | -1.3 | -1.5%
CN(C)CCCNC(=O)C(=O)NCC(c1ccc2c(c1)OCO2)N1CCOCC1 (stereo not given) | 1.5% | -3.6% | 1.5% | / | /
O=C(Nc1cccc(F)c1)C1CC(=O)N(c2ccc(Br)cc2)C1 (stereo not given) | -20.2% | 0.2% | -3.7% | 2.0 | 29.9µM*
COc1cccc(-c2nnc(SCC(=O)OC(C)C)n2Cc2ccco2)c1 | -12.5% | 4.3% | 0.9% | 13.1 | 26.7µM*
COc1ccc(-c2nc(SCC(=O)N(CC(C)C)c3c(N)n(Cc4ccccc4)c(=O)[nH]c3=O)n[nH]2)cc1 | -6.2% | -11.4% | -9.5% | 6.3 | -2.5%
Cc1ccccc1/C=N/n1c(-c2ccccn2)n[nH]c1=S | -0.1% | 0.5% | 0.4% | -6.1 | -17.4%
SMILES | VDR inhibitor | Vif-A3F inh | Vif-APOBEC3G blk | TSHR antag | PLK1 PBD block
COc1ccc(/C=C/C(=O)c2ccc[nH]2)c(OC)c1OC | 8.8% | / | -6.9% | -3.8 | -6.5%
Cn1c(=S)c2[nH]c(SCCN)nc2n(C)c1=O | -21.4% | 6.6% | 4.8% | / | 26.7µM*
Cc1ccc(NC(=O)c2cnc3sc(N4CCOCC4)nn3c2=O)cc1N(C)C | 2.8% | 3.9% | 2.2% | / | /
O=C(CSc1nnnn1C1CC1)N1CCN(c2ccc(O)cc2)CC1 | -15.2% | -0.4% | 3.5% | 17.7 | -9.8%
O=C(O)COc1ccc(OCCNC[C@H](O)COc2ccccc2)cc1 | -1.3% | / | / | / | /
O=C(CN1CCN(c2ccc(F)cc2)CC1)Nc1ccc2c(c1)OCCO2 | 10.1% | 0.2% | 0.8% | -7.8 | -5.8%
CCCCCCCC1CC(/C(C)=N/NC(N)=O)OC1=O (stereo not given) | 44.7µM* | 10.4% | 0.1% | 3.1 | 11.9µM*

Source: PubChem
